# Screening results: PubChem BioAssay, several laboratories
# Compounds with a hit are over-represented: about 4.7% of the library has one in this group of screens.
# ADAM17 inh: inhibitors of human ADAM17 | P78536 | recombinant ADAM17, EDANS/DABCYL FRET peptide cleavage | AID 720648 | actives 0.83% (n = 370,000) | inhibition, % at 6.95 µM;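 active means inhibition above the mean of compounds lying between control limits plus 3 SD, set per campaign, cut at about 8.5% in these data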;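 further: 0% = DMSO-only wells as the low control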
# rCAG RNA binder: molecules binding r(CAG) RNA repeats. AID 651821. actives 1.3% (n = 370,000). r(CAG) RNA repeat, TO-PRO-1 dye displacement fluorescence. inhibition, % at 3 µM;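 active means inhibition above the plate cutoff, the mean of all test compounds on that plate plus 3 SD, cut at about 35% in these data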;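 further: 0% = DMSO alone and 100% = 100 µM mitoxantrone as full dye displacement; higher means more dye released from RNA so lower well fluorescence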
# DSG3 Ab inh: human desmoglein-3 autoantibody binding inhibition | P32926 | DSG3-coupled beads, scFv-anti-DSG3-GFP binding, flow cytometry; active compounds read low | binding (percent of control), % at 10 µM | actives 0.48% (n = 310,000) | AID 588358;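 active means binding more than 3 SD below its plate's average and above zero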;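 further: hits lower antibody fragment binding to DSG3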
# Target sequence (P32926 whole entry, looked up, the tested form may be a part): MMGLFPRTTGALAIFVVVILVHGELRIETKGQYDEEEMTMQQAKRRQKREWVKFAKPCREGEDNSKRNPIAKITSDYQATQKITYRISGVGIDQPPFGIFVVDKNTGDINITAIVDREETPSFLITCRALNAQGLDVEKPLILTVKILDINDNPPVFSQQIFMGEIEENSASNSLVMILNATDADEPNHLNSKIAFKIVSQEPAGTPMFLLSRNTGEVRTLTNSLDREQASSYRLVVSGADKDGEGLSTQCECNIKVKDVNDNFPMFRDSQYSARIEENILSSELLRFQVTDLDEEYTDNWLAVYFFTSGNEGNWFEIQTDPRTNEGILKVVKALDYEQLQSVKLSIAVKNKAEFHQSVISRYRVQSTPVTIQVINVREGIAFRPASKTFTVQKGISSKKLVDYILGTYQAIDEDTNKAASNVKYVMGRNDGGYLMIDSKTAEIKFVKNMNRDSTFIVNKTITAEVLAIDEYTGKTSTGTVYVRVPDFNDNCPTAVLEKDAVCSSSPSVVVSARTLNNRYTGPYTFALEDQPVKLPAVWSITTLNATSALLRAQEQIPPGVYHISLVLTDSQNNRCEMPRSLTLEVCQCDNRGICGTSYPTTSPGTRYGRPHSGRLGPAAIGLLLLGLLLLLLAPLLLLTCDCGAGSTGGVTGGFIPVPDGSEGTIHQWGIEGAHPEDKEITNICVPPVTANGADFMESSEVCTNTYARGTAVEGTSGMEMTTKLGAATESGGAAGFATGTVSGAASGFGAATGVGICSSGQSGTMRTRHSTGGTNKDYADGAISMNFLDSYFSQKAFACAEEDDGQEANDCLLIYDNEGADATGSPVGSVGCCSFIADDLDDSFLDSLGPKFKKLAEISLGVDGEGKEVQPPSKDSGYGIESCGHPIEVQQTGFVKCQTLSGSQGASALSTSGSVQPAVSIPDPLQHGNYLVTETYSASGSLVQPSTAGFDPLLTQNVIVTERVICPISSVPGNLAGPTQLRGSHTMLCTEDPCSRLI
# MPTP block: blocks calcium-induced mitochondrial swelling | inhibition, % at 10 µM | AID 602449 | actives 1.4% (n = 360,000) | isolated mouse mitochondria, Ca2+ swelling absorbance, 30 min;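 active means inhibition of 50% or more, scaled per plate between neutral and stimulator controls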;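 further: 0% = DMSO wells given calcium and 100% = 1 mM EGTA wells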
# proKLK7 act: proKLK7 (human) activation, primary screen; purified proKLK7, EDANS-DABCYL substrate fluorescence; 100% is mature enzyme control, 0% vehicle; P49862; activation, % at 7 µM; actives 0.9% (n = 370,000);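 active means activation above the mean of all tested compounds plus 3 SD, computed per campaign excluding outliers beyond control limits, cut at about 13% in these data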
# ADAM10 inh: ADAM10 inhibition, QFRET primary screen; actives 0.62% (n = 370,000); AID 720582; inhibition, % at 7 µM; O14672; recombinant ADAM10, EDANS/DABCYL FRET peptide cleavage, 3 h;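 active means inhibition above a per-campaign cutoff equal to the mean of compounds falling between control-based bounds plus 3 SD, cut at about 20% in these data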;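 further: 0% = DMSO wells while the 100% control is not disclosed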
# ADAM10 counter: counter-screen for ADAM17 exosite inhibitors: inhibitors of human ADAM10; shares compounds with ADAM17 inh; recombinant ADAM10, EDANS/DABCYL FRET peptide cleavage, 3 h; inhibition, % at 6.95 µM; actives 47% (n = 2,900);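 active means mean inhibition over the triplicate runs exceeds the activity threshold set in the earlier primary screen, cut at about 20% in these data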;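 further: 0% = DMSO wells and 100% = marimastat wells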
# ADAM17 confirm: confirmation of inhibitors of human ADAM17 | shares compounds with ADAM17 inh | recombinant ADAM17, EDANS/DABCYL QFRET peptide cleavage | AID 743257 | actives 65% (n = 2,900) | inhibition, % at 6.95 µM;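 active means mean inhibition across replicates above the hit cutoff set in the primary screen, cut at about 8.5% in these data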;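 further: 0% = DMSO wells and 100% = marimastat wells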
# Numbers without * were called inactive; i = inactive; / = no result shown.
SMILES,ADAM17 inh,rCAG RNA binder,DSG3 Ab inh,MPTP block,proKLK7 act,ADAM10 inh,ADAM10 counter,ADAM17 confirm
Cc1ccc(NC(=O)c2ccc3c(c2)OCCO3)cc1S(=O)(=O)Nc1cccc(Cl)c1,9.8*,25,119,-2,0,16,21*,11*
Nc1[nH]c(C(=O)c2ccccc2)c(-c2ccccc2C(F)(F)F)c1C(=O)NCCc1c[nH]c2ccccc12,9.4*,9,/,0,-1,7,7,5
O=C(OCCN1CCN(C2CN(Cc3cn(Cc4ccccc4Cl)nn3)S(=O)(=O)C2)CC1)c1cccs1 (stereo not given),-3,0,/,/,1,0,/,/
CC(C)(C)c1ccc(-c2nc(NCc3cccnc3)c3ccccc3n2)cc1,13*,7,130,3,-1,13,18,12*
CCCN1CCC(NC(=O)Nc2ccc([N+](=O)[O-])cc2)CC1,0,3,103,3,0,-3,/,/
OC(Cc1cccc(Br)c1)c1ncc(-c2ccccc2C(F)(F)F)[nH]1 (stereo not given),3,2,/,6,-1,11,/,/
CC(Oc1ccc(Cl)cc1Cl)c1ccnc(N)n1 (stereo not given),9.2*,-3,101,-2,0,16,2,3
COC(=O)c1ccc(-n2c(C)cc(C(=O)CSc3ccc(NC(C)=O)cc3)c2C)cc1,9.0*,0,97,2,0,18,22*,16*
O=C(NCc1cccnc1)c1ccc2c(c1)N(Cc1ccccc1)CCS2,-345,5,88,10,-9,i,/,/
CCOC(=O)c1c(C)oc2cc(Cl)c(O)c(CN(C)C)c12,-4,-6,99,4,1,-5,/,/
CN(Cc1ccccc1)C(=O)c1ccc(NC(=O)Cc2ccc(NC(=O)C3CCN(C(=O)C4CCCC4)CC3)cc2)cc1,9.1*,4,101,0,1,3,33*,9.2*
COc1ccc(C(=O)N2CCC[C@H]2C(=O)N2CCC[C@@H]2C(=O)NCc2ccccc2)cc1F,-3,0,/,/,0,-1,/,/
Cc1ccc(/C=N/NC(=O)C2CC(=O)N(c3ccccc3)C2)s1 (stereo not given),10*,0,/,4,1,4,0,2
CNC(=O)CC1C(=O)N(c2ccc(Cl)cc2)C(=S)N1CCc1ccc(OC)c(OC)c1 (stereo not given),8.7*,6,123,1,-1,13,14,7
CC(C)(C)OC(=O)N1CCCC(C(=O)Nc2cccc(C(=O)N3CCOCC3)c2)C1 (stereo not given),2,0,103,2,0,-7,/,/
COc1cc2c(c3c1c(=O)c1ccccc1n3C)C=CC(C)(C)O2,-33,1,/,/,1,-136,/,/
Cc1ccc(S(=O)(=O)N(C)C[C@@H]2Oc3ccc(NS(=O)(=O)c4ccccc4)cc3CC(=O)N([C@@H](C)CO)C[C@H]2C)cc1,10*,3,99,-1,1,14,5,5
O=C(NCc1cccnc1)c1ccc(-c2cc(Cl)ccc2Cl)o1,2,6,106,5,0,16,/,/
COc1cc(CN(C2CCCCC2C)S(=O)(=O)c2ccc(S(=O)(=O)NC3CC3)cc2)cc(OC)c1OC (stereo not given),3,4,100,2,0,11,/,/
Cc1cccn2c(=O)c3cc(C(=O)NCc4ccc(F)cc4)c(=N)n(CC4CCCO4)c3nc12 (stereo not given),i,11,96,0,-4,i,/,/
CC(C)CC(=O)NC(Nc1ccccc1F)C(Cl)(Cl)Cl (stereo not given),-6,-1,108,-5,0,-9,/,/
C#CCn1c(S(=O)(=O)Cc2ccc(F)cc2)nc(-c2ccccc2)c1-c1ccccc1,8.7*,1,98,0,0,16,22*,16*
